The source of these data is the supplement of paper PMC6805474.

A number with no mark means an inactive call. Bounds are passed on as bounds.

Test [1] concerns Schistosoma mansoni schistosomula (NMRI). Kind of test: phenotypic severity score (0-4); higher = more antischistosomal effect, active = 2 or more. To be noted: 10 µM.
Test [2] relates to Schistosoma mansoni schistosomula (Liberian). Kind of test: drug effect (1 - score/DMSO control score) (fraction); higher = more antischistosomal effect, active = 0.5 or more; extreme values may be limits of the assay. To be noted: 10 µM. In short, it runs like this: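 A plate was valid only if its 0.1% DMSO wells averaged a score of at least 2. Those wells ran beside duplicate wells in which 50 Liberian-strain Schistosoma mansoni schistosomula each, transformed mechanically from cercariae and pre-incubated at least 12 h, met 10 µM compound in Medium 199 with 5% FCS at 37 °C, 5% CO2. Scoring was visual at 10× at 24, 48 and 72 h, from 3 (normal) to 0 (dead) in quarter-point steps. Drug effect was derived from the mean test-well score against the mean DMSO-well score, with negatives set to zero.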
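Wherever phenotypic severity score (0-4) is given: visual microscopic scoring of shape, motility and density changes versus 0.5% DMSO solvent controls, one point per descriptor, degeneracy or death scored 4, mean of duplicate wells.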

Regarding `O=C1O[C@@H](COc2ccon2)CN1c1cc(F)c(C2=CCN(Cc3ccccc3)CC2)c(F)c1`, the phenotypic severity score in test [1] (24 h), in test [1] (48 h) and in test [1] (72 h) was 0 in each case. Besides, the drug effect in test [2] (24 h) was 0.1; in test [2] (48 h) it was 0.167; in test [2] (72 h) it was 0.25.
As to `CC(C)(C)C(O)C(Oc1ccc(-c2ccccc2)cc1)n1cncn1` (centres undefined), the results for the phenotypic severity score in test [1] (24 h), in test [1] (48 h) and in test [1] (72 h) were 1, 0 and 0, respectively. The drug effect in test [2] (24 h) is 0.0909; in test [2] (48 h), 0.15; in test [2] (72 h), 0.127.
Regarding `Nc1c2c(nc3sc4c(c13)CCCC4)CCCC2`, the phenotypic severity score in test [1] (24 h), in test [1] (48 h) and in test [1] (72 h) was 4 (active) in each case. Besides, the values for the drug effect in test [2] (24 h), in test [2] (48 h) and in test [2] (72 h) were 0.545 (active), 0.8 (active) and 0.564 (active), respectively.
As for `Cc1cc(C2=NOC(c3cc(Cl)c(F)c(Cl)c3)(C(F)(F)F)C2)ccc1C(=O)NCc1ccc2c(c1)C(C)(C)OB2O` (centres undefined), the phenotypic severity score in test [1] (24 h), in test [1] (48 h) and in test [1] (72 h) was 0 each time. Moreover, the drug effect in test [2] (24 h) is 0.2; in test [2] (48 h), 0.135; in test [2] (72 h), 0.167.
As to `CO/C=C(/C(=O)OC)c1ccccc1Oc1cc(Oc2ccccc2C#N)ncn1`, the phenotypic severity score in test [1] (24 h), in test [1] (48 h) and in test [1] (72 h) was 0 each time. For the same compound, the values for the drug effect in test [2] (24 h), in test [2] (48 h) and in test [2] (72 h) were 0.05, 0.027 and 0.111, respectively.
As to `Cc1cccc(C(=O)Nc2ccnc(N(C)C3CCN(CC(C)C)CC3)c2)c1`, the phenotypic severity score in test [1] (24 h), in test [1] (48 h) and in test [1] (72 h) was 0 in each case. For the same compound, the values for the drug effect in test [2] (24 h), in test [2] (48 h) and in test [2] (72 h) were 0.1, 0.243 and 0.212, respectively.
As to `CC1(C)OB(O)c2ccc(C3=NOC(c4cc(Cl)c(F)c(Cl)c4)(C(F)(F)F)C3)cc21` (centres undefined), the phenotypic severity score was 2 (active) in test [1] (24 h), 0 in test [1] (48 h) and 1 in test [1] (72 h). Also, the drug effect in test [2] (24 h), in test [2] (48 h) and in test [2] (72 h) was 1 (active) throughout.
`O=C1O[C@@H](CO)CN1c1cc(F)c(C2=CCN(Cc3ccccc3)CC2)c(F)c1`: the phenotypic severity score in test [1] (24 h) is 0; in test [1] (48 h) it was 0; in test [1] (72 h) it was 2 (active). For the same compound, the drug effect is 0.05 in test [2] (24 h), 0.111 in test [2] (48 h) and 0.188 in test [2] (72 h).
`CO[C@@H]1CN(c2ccc(C#CC3(O)CN4CCC3CC4)c(Cc3ccccc3)n2)C[C@H]1O` (some centres undefined): the phenotypic severity score in test [1] (24 h), in test [1] (48 h) and in test [1] (72 h) was 0 throughout. Moreover, the drug effect in test [2] (24 h) is under 0; in test [2] (48 h), under 0; in test [2] (72 h) it was 0.111.
As to `CC1COC(Cn2cncn2)(c2ccc(Oc3ccc(Cl)cc3)cc2Cl)O1` (centres undefined), the phenotypic severity score in test [1] (24 h) was 2 (active); in test [1] (48 h) it was 1; in test [1] (72 h), 2 (active). Also, the drug effect in test [2] (24 h) is 0.136; in test [2] (48 h), 0.25; in test [2] (72 h), 0.0727.
On to `Cc1nn(Cc2ccccc2)c(Cl)c1C(=O)NC1CCCCCC1`, for which the phenotypic severity score was 2 (active) in test [1] (24 h), 0 in test [1] (48 h) and 0 in test [1] (72 h). In addition, the figures for the drug effect in test [2] (24 h), in test [2] (48 h) and in test [2] (72 h) were 0.0455, 0.05 and 0.0727, respectively.
`Cc1nn(C)c(C)c1NS(=O)(=O)c1c(Cl)cc(-c2ccnc(N3CCNCC3)c2)cc1Cl`: the phenotypic severity score in test [1] (24 h), in test [1] (48 h) and in test [1] (72 h) was 0 in each case. In addition, the drug effect in test [2] (24 h) is 0.15; in test [2] (48 h) it was 0.0811; in test [2] (72 h), 0.152.
Turning to `CCc1nn(C)c(C(=O)NCc2ccc(Oc3ccc(C)cc3)cc2)c1Cl`, the phenotypic severity score is 1 in test [1] (24 h), 1 in test [1] (48 h) and 2 (active) in test [1] (72 h). For the same compound, the drug effect in test [2] (24 h) is 0.364; in test [2] (48 h) it was 0.55 (active); in test [2] (72 h) it was 0.455.
Turning to `CO/N=C(\C(=O)OC)c1ccccc1CO/N=C(\C)c1cccc(C(F)(F)F)c1`, the phenotypic severity score was 1 in test [1] (24 h), 0 in test [1] (48 h) and 0 in test [1] (72 h). The drug effect in test [2] (24 h) is 0.05; in test [2] (48 h), 0.027; in test [2] (72 h), 0.152.
